C-LANA FP: inhibitors of KSHV LANA C-terminal domain DNA binding | MBP-C-LANA/FAM-LBS DNA binding, fluorescence polarization | inhibition, % at 9 µM | 340,000 tested, 0.078% active;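 active = highest replicate inhibition at or above 60% at 9 µM, even if other replicates fall short; inactive = all replicates below 60% inhibition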;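 also: 0% = neutral control wells and 100% = 4 µM acridine orange control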
RTF Ca sens inh: cardiac RTF calcium desensitization. 340,000 tested, 0.12% active. AID 493244. inhibition, % at 7.15 µM. P19429+P45379. IANBD-labeled cardiac RTF, Ca2+ fluorescence;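 active = inhibition above the mean inhibition of all tested compounds plus 3 SD, cut at about 17% in these data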;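 also: assay run at fixed EC70 calcium of 1.6 mM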
RTF Ca sens act: cardiac RTF calcium sensitization; IANBD-labeled TnC RTF fluorescence at EC20 calcium; 0% EC20 calcium, 100% full calcium; activation, % at 7.2 µM; 340,000 tested, 0.24% active; AID 493008;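 active = activation above the mean over all tested compounds plus 3 SD, cut at about 30% in these data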;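 also: rise in fluorescence read as greater calcium sensitivity of cardiac thin filaments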
E coli Lon inh: E. coli protease La inhibition. P0A9M0. purified E. coli Lon protease, fluorescence polarization. inhibition, % at 7.94 µM. 360,000 tested, 0.42% active. AID 602123; in the data active = inhibition above about 13%, passing the limit was not always enough;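 also: 0% = enzyme with probe and DMSO and 100% = no enzyme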
Target sequence (P0A9M0 whole entry, looked up): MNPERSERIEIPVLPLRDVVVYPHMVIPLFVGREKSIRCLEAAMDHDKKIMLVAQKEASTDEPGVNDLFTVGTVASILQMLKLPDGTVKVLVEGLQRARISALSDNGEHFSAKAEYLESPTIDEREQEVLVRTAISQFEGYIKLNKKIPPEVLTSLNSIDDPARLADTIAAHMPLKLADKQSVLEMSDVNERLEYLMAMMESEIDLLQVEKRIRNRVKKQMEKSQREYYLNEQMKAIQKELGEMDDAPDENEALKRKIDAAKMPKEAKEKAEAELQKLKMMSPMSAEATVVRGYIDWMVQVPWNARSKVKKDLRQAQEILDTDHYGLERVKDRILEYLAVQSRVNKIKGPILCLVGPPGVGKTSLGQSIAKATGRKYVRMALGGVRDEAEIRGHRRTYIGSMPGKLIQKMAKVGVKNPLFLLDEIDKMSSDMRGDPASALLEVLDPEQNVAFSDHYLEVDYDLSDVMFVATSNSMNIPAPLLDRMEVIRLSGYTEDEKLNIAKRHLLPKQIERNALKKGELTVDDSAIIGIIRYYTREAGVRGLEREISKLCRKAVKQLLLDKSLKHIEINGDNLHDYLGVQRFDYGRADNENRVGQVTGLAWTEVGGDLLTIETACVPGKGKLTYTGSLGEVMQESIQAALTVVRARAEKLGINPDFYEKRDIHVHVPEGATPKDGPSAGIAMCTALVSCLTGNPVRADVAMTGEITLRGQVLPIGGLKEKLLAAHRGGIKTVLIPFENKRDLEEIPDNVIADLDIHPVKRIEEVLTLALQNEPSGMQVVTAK
Keap1 Nrf2 FP: Keap1-Nrf2 (human) interaction inhibition | AID 504523 | 340,000 tested, 0.15% active | Keap1 Kelch-Nrf2 peptide fluorescence polarization, 1536-well | inhibition, % at 9.4 µM | Q14145; in the data active = inhibition above about 12%;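 also: human Keap1 Kelch domain with fluorescein labeled Nrf2 9mer peptide probe; 0% = neutral control wells and 100% = peptide positive control; higher means more block of Keap1 binding to Nrf2 peptide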
eLon confirm: E. coli Lon inhibition confirmation; shares compounds with E coli Lon inh; purified E. coli Lon, fluorescence polarization; inhibition, % at 7.94 µM; 1,400 tested, 31% active; AID 602230; in the data active = inhibition above about 16%;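 also: 0% = enzyme with probe and DMSO and 100% = no enzyme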
* hit, by the source's call; · = not tested or not shown. Sampled rows, rich in hits. Any-hit rate of the full collection: about 0.82%.

SMILES	C-LANA FP	RTF Ca sens inh	RTF Ca sens act	E coli Lon inh	Keap1 Nrf2 FP	eLon confirm
O=S1(=O)CC(N2CCCCC2)CN1Cc1cn(Cc2ccc(C(F)(F)F)cc2)nn1 (stereo not given)	·	·	·	-7.3	·	·
CC1(C(=O)NCc2cccnc2)Cc2c(-c3cccc(C(F)(F)F)c3)ccnc2O1 (stereo not given)	·	·	·	-2.4	·	·
C=CCN1C(=O)c2cccc3c(N4CCCCC4)ccc(c23)C1=O	6.6	-60.3	73.9*	114.3*	-0.1	-93.8
CC1=NN(C(N)=S)C(=O)C1N=Nc1ccccc1O (stereo not given)	6.4	-9.3	-1.2	18.5*	-2.2	26.2*
O=[N+]([O-])c1ccc(O)c(/C=N/n2cnc3ccccc32)c1	2.1	-5.5	-0.9	5.4	-1.4	·
F[B-](F)(F)c1cc2cc(Br)ccc2s1	-1.0	-4.9	7.6	27.0*	-6.6	40.2*
C#CCNC(=O)C1=C[C@@H](c2coc3ccccc3c2=O)C[C@@H](OCCCCO)O1	-1.1	1.4	3.3	18.9*	-1.6	29.2*
Cc1cc(C(=O)NC2CCCc3c2cnn3-c2ccccc2F)nc(C)n1 (stereo not given)	-0.9	3.1	-5.7	-6.6	2.7	·
NNC(=O)CCn1c2ccccc2c2ccccc21	-0.6	-9.8	5.2	20.7*	0.8	-8.3
CCCC(=O)N1CCCC(c2cc(C(=O)Nc3ccccc3)no2)C1 (stereo not given)	·	·	·	0.8	·	·
O=C1NC2=C(C(=O)CCC2)C(c2ccccc2)N1 (stereo not given)	-1.0	-0.9	-1.4	1.3	-5.8	·
COC(=O)c1ccccc1NC(=S)NC(=O)c1ccccc1	0.1	-15.7	0.5	15.9*	-18.5	9.5
Cn1cnnc1SCC(=O)Nc1ccc2ccccc2c1	-0.9	-1.8	-2.3	14.0*	-0.9	1.3
CCc1ccc(NCc2cc3c(C)nn(-c4ccccc4)c3[nH]c2=O)cc1	1.0	2.5	2.3	-5.5	-2.7	·
O=C1c2cccc3c(N4CCCCC4)ccc(c23)C(=O)N1CCO	27.6	-100.7	75.6*	125.9*	7.3	-76.5
CN1Cc2c(N3CCOCC3)nc(SCc3ccccc3)c(C#N)c2CC1(C)C	1.8	-16.5	10.2	44.7*	1.2	-5.0
CCN(CC)c1ccc(C=Nc2cccnc2Cl)c(O)c1	6.7	-8.7	-0.7	16.2*	3.3	-1.3
Cc1cccc(Cl)c1NC(=O)N1CCCN(c2ncccc2[N+](=O)[O-])CC1	1.1	-9.5	-4.2	25.0*	-5.8	-7.6
CC(=O)NC(c1ccc(F)c(F)c1)c1nc(-c2ccc3c(c2)OCO3)cs1 (stereo not given)	·	·	·	-0.3	·	·
CCCn1c(/C=C/c2cc[n+](C)cc2)nc2ccccc21	6.8	-13.6	1.7	7.9	4.5	·
O=C(NCc1ccc(OC(F)(F)F)cc1)c1cccc2c1C(=O)c1ccc(N3CCC(Cc4ccccc4)CC3)cc1S2(=O)=O	18.0	-7.8	9.6	-14.7	-8.8	·
Cc1ccc(S(=O)(=O)N2[C@@H](c3ccc(Br)cc3)C(C(=O)O)=CC[C@H]2c2cccs2)cc1	1.7	-1.8	-2.3	-6.7	0.5	·
COc1ccc(/C=C/C(=O)N2CCN(c3ccccn3)CC2)c(OC)c1OC	0.3	0.7	-4.0	62.5*	-1.5	-5.4
CCCc1c(C(=O)N/N=C(\CC)c2ccccc2)nnn1-c1nonc1N	·	·	·	-6.4	·	·
C[C@H]1CN([C@@H](C)CO)C(=O)c2cc(C#Cc3ccccn3)cnc2O[C@@H]1CN(C)Cc1ccccc1	·	·	·	0.0	·	·
SMILES	C-LANA FP	RTF Ca sens inh	RTF Ca sens act	E coli Lon inh	Keap1 Nrf2 FP	eLon confirm
O=C(NCC(F)(F)F)c1ccc2sc([C@@H]3O[C@H](CO)[C@H](O)[C@H](O)[C@H]3O)nc2c1	·	·	·	0.1	·	·
COc1cccc(NC(=O)N(CCN(C)C)C(C)c2cccnc2)c1 (stereo not given)	23.2	3.5	-5.3	-2.7	-0.6	·
CCCCOC(=O)Nc1ccc(S(=O)(=O)Nc2ncccn2)cc1	4.5	·	·	20.9*	2.5	29.5*
O=C(N/N=C/c1sc(=O)[nH]c1-[n+]1ccc2ccccc2c1)c1ccccc1[O-]	5.1	-105.8	0.1	133.5*	2.3	48.2*
COC(=O)c1c(=O)n(O)c2ccc(OC)cc2[n+]1[O-]	48.4	-54.3	43.8*	142.5*	23.6*	88.3*
CC1(C(=O)Nc2cccc(NS(C)(=O)=O)c2)Cc2c(-c3ccc(C(N)=O)cc3)ccnc2O1 (stereo not given)	·	·	·	6.2	·	·
CCc1nc2ccc(C(=O)N3CCN(c4ccccc4)CC3)cn2c1N(CCC(C)C)CCN(C)C	·	·	·	-7.8	·	·

Screening data (PubChem)
